Results: PubChem BioAssay (EPA / NIEHS)
The source made the active and inactive calls. The calls were made as follows: active = hit-call score of the fitted dose curve at least 0.9, where 1 is the maximum; inactive = score below 0.9.

Key:
[1] = ATG_GLI_CIS: Attagene CIS-FACTORIAL HepG2 Assay for human Zinc Finger Protein GLI1 (AID 2282945); conditions: HepG2, Attagene cis-factorial reporter mRNA, GLI element; actives raise or lower the signal
Procedure, shortened: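 Transiently transfected HepG2 cells report endogenous transcription factor activity via cis-element-driven reporter units. After 24 h compound exposure, reporter mRNA was measured by RT-PCR with capillary electrophoresis; bidirectional fitting against DMSO baseline.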

[2] = ATG_GRE_CIS: Attagene CIS-FACTORIAL HepG2 Assay for human Glucocorticoid Response Elements (GRE) (AID 2282947); conditions: HepG2 GRE cis-reporter, Attagene multiplex mRNA; actives raise or lower the signal
Procedure, shortened: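 Transiently transfected HepG2 cells carrying GRE cis-reporter units (endogenous TF activity) dosed 24 h; reporter mRNA quantified by RT-PCR, 6-FAM labelling, HpaI digestion and capillary electrophoresis. Bidirectional fit versus DMSO baseline.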

[3] = ATG_ISRE_CIS: Attagene CIS-FACTORIAL HepG2 Assay for human Interferon Regulatory Factor 1 (IRF1) binding to an Interferon-Stimulated Response Element (ISRE) (AID 2282948); conditions: HepG2 ISRE cis-reporter (Attagene), mRNA transcription readout; actives raise or lower the signal
Procedure, shortened: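 HepG2 cells transiently transfected with multiplexed cis-promoter reporter units; after 24 h compound exposure, reporter mRNA quantified by RT-PCR, FAM labelling, HpaI digestion and capillary electrophoresis. Bidirectional fit versus DMSO baseline.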

[4] = ATG_M_32_CIS: Attagene CIS-FACTORIAL HepG2 Assay for M32 Transcription Factor (Internal Marker) (AID 2282949); conditions: HepG2 Attagene cis-factorial M32 reporter, mRNA; actives raise or lower the signal;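 also: background control marker of the multiplexed CIS panel rather than a real target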
Procedure, shortened: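 Fluorescent capillary electrophoresis peaks of HpaI-digested, FAM-labelled RT-PCR reporter products give the signal. Source: transiently transfected human liver HepG2 cells, 24 h after chemical dosing; bidirectional fitting against DMSO.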

[5] = ATG_M_06_CIS: Attagene CIS-FACTORIAL HepG2 Assay for M06 Transcription Factor (Internal Marker) (AID 2282950); conditions: HepG2 Attagene CIS-FACTORIAL M06 internal marker reporter; actives raise or lower the signal
Procedure, shortened: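 Internal background marker within multiplexed cis-reporter HepG2 system. Cells transiently transfected, dosed 24 h; reporter mRNA measured by RT-PCR, HpaI digestion and capillary electrophoresis. Bidirectional fit relative to DMSO.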

[6] = biological target: Hepatocyte nuclear factor 6 (Homo sapiens) (UniProt Q9UBC0); assay: ATG_HNF6_CIS: Attagene CIS-FACTORIAL HepG2 Assay for human Hepatocyte Nuclear Factor 6 (HNF6) (AID 2282952); conditions: HepG2 Attagene cis-factorial HNF6 reporter transcription; actives raise or lower the signal
Procedure, shortened: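 Transiently transfected HepG2 cells expressing cis-regulated reporter transcription units were exposed to chemical for 24 h in a 24-well format. Reporter transcript abundance was determined by fluorescence capillary electrophoresis.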

[7] = biological target: Heat shock factor protein 1 (Homo sapiens) (UniProt Q00613); assay: ATG_HSE_CIS: Attagene CIS-FACTORIAL HepG2 Assay for human Heat Shock Transcription Factor 1 (HSE) (AID 2282953); conditions: HepG2 HSE cis-reporter, Attagene RNA transcription; actives raise or lower the signal
Procedure, shortened: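 HepG2 cells transfected with cis-promoter reporter units sensing endogenous transcription factor activity; reporter mRNA quantified 24 h post-dose by RT-PCR and capillary electrophoresis of 6-FAM-labelled products. Bidirectional fitting against DMSO.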

[8] = ATG_MRE_CIS: Attagene CIS-FACTORIAL HepG2 Assay for human Metal Responsive Element (MRE) (AID 2282954); conditions: HepG2 MRE cis-reporter transcription, Attagene multiplex; actives raise or lower the signal
Procedure, shortened: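 HepG2 cells transiently transfected with cis-element-driven reporter units; mRNA measured 24 h after dosing. Reporter transcripts quantified by RT-PCR, FAM labelling, HpaI digestion and capillary electrophoresis; bidirectional fit versus DMSO.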

[9] = biological target: Paired box protein Pax-6 (Homo sapiens) (UniProt P26367); assay: ATG_Pax6_CIS: Attagene CIS-FACTORIAL HepG2 Assay for human Paired Box 6 (PAX6) (AID 2282956); conditions: HepG2 CIS-FACTORIAL PAX6 reporter transcription, RNA readout; actives raise or lower the signal
Procedure, shortened: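 HepG2 cells transiently transfected with multiplexed cis-promoter reporter units (endogenous TF activity) were dosed for 24 h. Reporter mRNA was quantified by RT-PCR, 6-FAM labeling, HpaI digestion and capillary electrophoresis; bidirectional fitting versus DMSO baseline.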

[10] = ATG_PXRE_CIS: Attagene CIS-FACTORIAL HepG2 Assay for human Pregnane X Receptor Element (PXRE) (AID 2282957); conditions: HepG2 Attagene CIS-FACTORIAL PXRE reporter, mRNA; actives raise or lower the signal
Procedure, shortened: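 Cis-element reporter mRNA in human hepatoma HepG2 cells is measured 24 h post-dosing by RT-PCR, primer-extension labeling and capillary electrophoresis; gain or loss of signal is fitted relative to DMSO.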

[11] = ATG_PPRE_CIS: Attagene CIS-FACTORIAL HepG2 Assay for human Peroxisome Proliferator-activated Response Element (PPRE) (AID 2282958); conditions: HepG2 PPRE cis-element reporter, Attagene transcription factor profiling; actives raise or lower the signal
Procedure, shortened: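 Transcript-level reporter induction in transfected HepG2 cells after 24 h chemical exposure, quantified by fluorescence from RT-PCR products separated by capillary electrophoresis.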

[12] = ATG_Sox_CIS: Attagene CIS-FACTORIAL HepG2 Assay for human SRY-box transcription factor (SOX) (AID 2282960); conditions: HepG2 Attagene cis-factorial SOX reporter, mRNA; actives raise or lower the signal
Procedure, shortened: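 Cells were transfected with reporter constructs under cis-regulatory promoters, then exposed to chemicals for 24 h. Reporter transcripts were quantified by fluorescence after RT-PCR and capillary electrophoresis; activity was fitted in both directions against DMSO.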

[13] = biological target: Transcription factor Sp1 (Homo sapiens) (UniProt P08047); assay: ATG_Sp1_CIS: Attagene CIS-FACTORIAL HepG2 Assay for human Specificity Protein 1 (Sp1) (AID 2282961); conditions: HepG2 Sp1 cis-reporter transcription, actives raise or lower the signal
Procedure, shortened: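 Measures mRNA induction of an Sp1-linked reporter in HepG2 cells 24 h post-dosing. Multiplexed reporters read by RT-PCR and capillary electrophoresis; DMSO serves as negative control and baseline.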

[14] = ATG_SREBP_CIS: Attagene CIS-FACTORIAL HepG2 Assay for human Sterol Regulatory Element Binding (SREBP) (AID 2282962); conditions: HepG2 Attagene cis-factorial SREBP reporter, mRNA; actives raise or lower the signal
Procedure, shortened: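 HepG2 cells transiently transfected with multiplexed cis-element reporter units report endogenous transcription factor activity. After 24 h of chemical exposure, reporter mRNA was quantified by RT-PCR, 6-FAM labelling, HpaI digestion and capillary electrophoresis; bidirectional fits used DMSO as baseline.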

[15] = biological target: Signal transducer and activator of transcription 3 (Homo sapiens) (UniProt P40763); assay: ATG_STAT3_CIS: Attagene CIS-FACTORIAL HepG2 Assay for human Signal Transducer and Activator of Transcription 3 (STAT3) (AID 2282963); conditions: HepG2, Attagene cis-factorial STAT3 reporter transcription; actives raise or lower the signal
Procedure, shortened: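 HepG2 cells transiently transfected with multiple cis-element-driven reporter units report endogenous transcription factor activity. After 24 h compound exposure, reporter mRNA is measured by RT-PCR, 6-FAM labelling, HpaI digestion and capillary electrophoresis. Fitted bidirectionally versus DMSO.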

[16] = ATG_TA_CIS: Attagene CIS-FACTORIAL HepG2 Assay for human TA Basal Promoter (AID 2282964); conditions: HepG2 Attagene CIS-factorial TA basal promoter reporter; actives raise or lower the signal
Procedure, shortened: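 HepG2 cells transiently transfected with multiple reporter units under cis promoter elements, reporting endogenous transcription factor activity; this endpoint tracks the TA basal promoter as background control. Reporter mRNA after 24 h dosing measured by RT-PCR/capillary electrophoresis; bidirectional fits versus DMSO.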

[17] = biological target: Hypoxia-inducible factor 1-alpha (Homo sapiens) (UniProt Q16665); assay: ATG_HIF1a_CIS: Attagene CIS-FACTORIAL HepG2 Assay for human Hypoxia Inducible Factor 1 (HIF1A) (AID 2282951); conditions: HepG2 Attagene cis-factorial HIF1a reporter transcription; actives raise or lower the signal
Procedure, shortened: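 HepG2, transient cis-reporter library, 24 h dosing. RNA → RT (oligo dT) → PCR → 6-FAM primer extension → HpaI → CE. Bidirectional curve fit vs DMSO.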

[18] = ATG_RORE_CIS: Attagene CIS-FACTORIAL HepG2 Assay for human RAR-related Orphan Receptor Element (RORE) (AID 2282959); conditions: HepG2 Attagene cis-factorial RORE reporter, mRNA; actives raise or lower the signal
Procedure, shortened: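 Multiplexed reporter assay measuring mRNA induction from a cis promoter element in transiently transfected HepG2 cells after 24 h treatment. Detection via RT-PCR and capillary electrophoresis fluorescence; DMSO serves as baseline.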

[19] = ATG_PBREM_CIS: Attagene CIS-FACTORIAL HepG2 Assay for human Phenobarbital-responsive Enhancer Module (PBREM) (AID 2282955); conditions: HepG2 PBREM cis-reporter, Attagene multiplexed transcription; actives raise or lower the signal
Procedure, shortened: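 HepG2, transient MRTU transfection, 24 h dosing; RNA → oligo(dT) RT → PCR → 6-FAM extension → HpaI → CE. Bidirectional fit vs DMSO.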

Measured: AC50

Paired box protein Pax-6 (Homo sapiens), sequence (P26367 whole entry, looked up): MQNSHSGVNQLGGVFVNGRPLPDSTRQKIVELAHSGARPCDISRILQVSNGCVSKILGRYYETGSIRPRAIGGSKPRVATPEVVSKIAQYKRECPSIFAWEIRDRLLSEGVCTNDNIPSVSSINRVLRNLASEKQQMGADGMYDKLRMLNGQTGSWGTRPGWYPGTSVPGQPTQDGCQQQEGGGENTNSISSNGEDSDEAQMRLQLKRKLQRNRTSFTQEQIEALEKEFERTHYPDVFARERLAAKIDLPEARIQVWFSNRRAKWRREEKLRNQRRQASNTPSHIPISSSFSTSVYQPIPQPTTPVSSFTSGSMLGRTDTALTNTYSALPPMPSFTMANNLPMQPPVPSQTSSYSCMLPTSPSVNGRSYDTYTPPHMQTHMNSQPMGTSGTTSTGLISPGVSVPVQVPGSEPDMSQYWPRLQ
Hypoxia-inducible factor 1-alpha (Homo sapiens), sequence (Q16665 whole entry, looked up): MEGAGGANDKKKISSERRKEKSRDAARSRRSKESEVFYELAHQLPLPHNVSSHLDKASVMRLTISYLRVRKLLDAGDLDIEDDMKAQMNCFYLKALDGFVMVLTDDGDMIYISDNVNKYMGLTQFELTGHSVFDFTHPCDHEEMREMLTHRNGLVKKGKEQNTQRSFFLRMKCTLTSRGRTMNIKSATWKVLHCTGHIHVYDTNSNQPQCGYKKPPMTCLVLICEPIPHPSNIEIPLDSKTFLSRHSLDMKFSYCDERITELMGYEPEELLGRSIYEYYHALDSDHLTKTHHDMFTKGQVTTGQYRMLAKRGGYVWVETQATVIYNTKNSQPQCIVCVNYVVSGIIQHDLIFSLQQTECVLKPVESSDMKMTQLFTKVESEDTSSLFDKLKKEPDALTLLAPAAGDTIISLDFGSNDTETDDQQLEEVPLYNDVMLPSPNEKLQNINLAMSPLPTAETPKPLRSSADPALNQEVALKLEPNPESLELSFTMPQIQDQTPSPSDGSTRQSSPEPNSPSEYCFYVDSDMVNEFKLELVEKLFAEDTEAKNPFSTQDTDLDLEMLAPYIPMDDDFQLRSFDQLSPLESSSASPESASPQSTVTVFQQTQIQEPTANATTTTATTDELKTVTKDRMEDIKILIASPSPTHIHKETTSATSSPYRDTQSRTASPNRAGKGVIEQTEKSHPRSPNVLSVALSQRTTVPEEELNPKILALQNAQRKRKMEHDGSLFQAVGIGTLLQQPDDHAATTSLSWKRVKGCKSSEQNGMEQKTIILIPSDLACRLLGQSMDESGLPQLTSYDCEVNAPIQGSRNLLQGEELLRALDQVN
Signal transducer and activator of transcription 3 (Homo sapiens), sequence (P40763 whole entry, looked up): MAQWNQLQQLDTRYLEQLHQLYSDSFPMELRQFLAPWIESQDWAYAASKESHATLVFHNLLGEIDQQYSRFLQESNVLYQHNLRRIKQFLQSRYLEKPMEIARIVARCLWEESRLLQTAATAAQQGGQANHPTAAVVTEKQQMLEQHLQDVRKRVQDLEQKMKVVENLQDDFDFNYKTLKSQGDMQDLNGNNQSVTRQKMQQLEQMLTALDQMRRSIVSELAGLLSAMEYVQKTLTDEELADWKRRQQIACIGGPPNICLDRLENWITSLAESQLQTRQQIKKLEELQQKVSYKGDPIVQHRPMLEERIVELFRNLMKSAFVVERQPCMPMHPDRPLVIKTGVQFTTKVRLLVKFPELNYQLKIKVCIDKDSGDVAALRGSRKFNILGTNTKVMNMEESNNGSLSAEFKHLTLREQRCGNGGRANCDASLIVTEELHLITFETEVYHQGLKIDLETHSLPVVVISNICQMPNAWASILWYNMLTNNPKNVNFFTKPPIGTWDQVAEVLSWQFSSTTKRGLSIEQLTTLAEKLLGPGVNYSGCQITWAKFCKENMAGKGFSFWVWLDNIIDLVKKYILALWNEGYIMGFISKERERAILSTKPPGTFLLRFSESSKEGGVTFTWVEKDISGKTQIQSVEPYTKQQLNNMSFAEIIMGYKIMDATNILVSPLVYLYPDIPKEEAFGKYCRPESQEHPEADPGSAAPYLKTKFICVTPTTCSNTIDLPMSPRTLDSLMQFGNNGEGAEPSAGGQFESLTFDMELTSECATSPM
Transcription factor Sp1 (Homo sapiens), sequence (P08047 whole entry, looked up): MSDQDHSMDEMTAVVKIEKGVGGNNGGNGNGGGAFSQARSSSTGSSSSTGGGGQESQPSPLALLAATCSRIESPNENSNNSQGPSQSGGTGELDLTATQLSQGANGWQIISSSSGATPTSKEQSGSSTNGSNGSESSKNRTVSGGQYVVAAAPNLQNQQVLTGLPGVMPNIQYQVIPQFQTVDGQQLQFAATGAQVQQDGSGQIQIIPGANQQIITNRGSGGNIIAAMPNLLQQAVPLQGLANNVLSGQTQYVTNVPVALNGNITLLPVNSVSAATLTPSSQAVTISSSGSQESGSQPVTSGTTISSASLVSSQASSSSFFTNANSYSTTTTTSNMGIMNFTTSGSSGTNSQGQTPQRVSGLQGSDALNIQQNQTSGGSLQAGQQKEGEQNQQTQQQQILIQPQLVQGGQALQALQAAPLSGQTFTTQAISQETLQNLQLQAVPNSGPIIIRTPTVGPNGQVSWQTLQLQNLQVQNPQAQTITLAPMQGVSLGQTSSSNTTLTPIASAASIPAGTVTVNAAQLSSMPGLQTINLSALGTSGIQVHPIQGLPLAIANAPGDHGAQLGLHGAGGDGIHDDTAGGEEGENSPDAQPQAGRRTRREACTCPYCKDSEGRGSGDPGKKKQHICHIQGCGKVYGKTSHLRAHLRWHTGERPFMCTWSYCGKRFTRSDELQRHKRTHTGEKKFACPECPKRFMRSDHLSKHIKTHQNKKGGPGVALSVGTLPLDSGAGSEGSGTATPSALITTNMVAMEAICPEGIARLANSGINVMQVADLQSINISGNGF
Hepatocyte nuclear factor 6 (Homo sapiens), sequence (Q9UBC0 whole entry, looked up): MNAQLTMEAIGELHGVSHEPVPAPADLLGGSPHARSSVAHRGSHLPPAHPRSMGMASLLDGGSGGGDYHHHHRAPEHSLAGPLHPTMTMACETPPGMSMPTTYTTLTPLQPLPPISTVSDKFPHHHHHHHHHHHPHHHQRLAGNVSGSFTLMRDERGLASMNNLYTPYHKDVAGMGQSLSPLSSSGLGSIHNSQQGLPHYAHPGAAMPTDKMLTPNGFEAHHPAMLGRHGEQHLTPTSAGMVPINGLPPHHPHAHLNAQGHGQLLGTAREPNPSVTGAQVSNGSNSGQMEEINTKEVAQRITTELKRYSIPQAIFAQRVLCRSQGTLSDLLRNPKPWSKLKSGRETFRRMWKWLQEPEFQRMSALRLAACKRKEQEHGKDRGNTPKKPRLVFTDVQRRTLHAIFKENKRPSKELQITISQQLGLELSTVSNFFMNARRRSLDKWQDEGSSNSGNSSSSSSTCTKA
Heat shock factor protein 1 (Homo sapiens), sequence (Q00613 whole entry, looked up): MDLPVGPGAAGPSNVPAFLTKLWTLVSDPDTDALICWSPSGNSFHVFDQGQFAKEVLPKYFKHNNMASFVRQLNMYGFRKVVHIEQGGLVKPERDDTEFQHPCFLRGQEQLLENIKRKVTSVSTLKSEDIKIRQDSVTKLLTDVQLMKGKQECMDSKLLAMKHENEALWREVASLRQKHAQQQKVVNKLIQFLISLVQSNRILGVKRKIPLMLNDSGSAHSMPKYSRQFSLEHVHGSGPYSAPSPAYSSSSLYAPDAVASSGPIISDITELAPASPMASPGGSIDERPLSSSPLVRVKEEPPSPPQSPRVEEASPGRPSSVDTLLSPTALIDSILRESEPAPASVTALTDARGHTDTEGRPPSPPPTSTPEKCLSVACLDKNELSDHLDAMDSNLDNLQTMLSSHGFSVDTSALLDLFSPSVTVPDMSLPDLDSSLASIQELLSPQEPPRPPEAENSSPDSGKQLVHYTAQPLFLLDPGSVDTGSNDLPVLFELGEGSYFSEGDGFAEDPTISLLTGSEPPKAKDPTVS

O=c1cc(-c2ccc(O)cc2)oc2cc(O)cc(O)c12
active: [3] 31 µM | [7] 24.9 µM | [8] 41.1 µM | [9] 21.7 µM | [10] 14 µM | [11] 26.7 µM
inactive: [1] | [2] | [4] | [5] | [6] | [12] | [13] | [14] | [15] | [16]

CC(CCO)CC(C)(C)C (configuration not stated)
inactive: [1] | [2] | [3] | [4] | [5] | [17] | [6] | [7] | [8] | [10] | [18] | [12] | [13] | [14] | [15] | [16]

CCCCC1CCCCC(=O)O1 (configuration not stated)
active: [11] 44.3 µM
inactive: [1] | [2] | [3] | [4] | [5] | [17] | [6] | [8] | [9] | [10] | [18] | [12] | [13] | [14] | [15] | [16]

C=C(C)C(=O)OCCC[Si](OC)(OC)OC
inactive: [1] | [2] | [3] | [4] | [5] | [17] | [6] | [8] | [9] | [10] | [11] | [18] | [12] | [13] | [14] | [15]

C/C=C(\C)C(=O)OC/C=C(\C)CCC=C(C)C
inactive: [1] | [2] | [3] | [4] | [5] | [17] | [6] | [8] | [9] | [10] | [18] | [12] | [13] | [15] | [16]
active: [11] 39.6 µM | [14] 61.3 µM

CC(O)CN (configuration not stated)
inactive: [1] | [2] | [3] | [4] | [5] | [17] | [6] | [9] | [10] | [18] | [12] | [13] | [14] | [15] | [16]

CCCC[N+](C)(CCCC)CCCC
inactive: [1] | [2] | [3] | [4] | [5] | [17] | [6] | [8] | [19] | [9] | [10] | [11] | [18] | [12] | [13] | [14] | [15]

COc1ccc(OC)cc1
inactive: [1] | [2] | [3] | [4] | [5] | [17] | [6] | [8] | [19] | [9] | [10] | [11] | [18] | [12] | [13] | [14] | [15] | [16]
